This is a sample that favours compounds with a hit; in the whole collection about 3% have one here.
LmPK inh – qHTS Assay for Inhibitors of Leishmania Mexicana Pyruvate Kinase (LmPK); purified LmPK, Kinase-Glo ATP luminescence, 1 h; Potency, µM (highest dose often 57.5 µM), for the others: at the highest dose activity change, negative = inhibition, hits mostly inhibitors; 290,000 compounds, 0.37% hits; AID 1721, 2009
Target sequence (Q27686 whole entry, looked up): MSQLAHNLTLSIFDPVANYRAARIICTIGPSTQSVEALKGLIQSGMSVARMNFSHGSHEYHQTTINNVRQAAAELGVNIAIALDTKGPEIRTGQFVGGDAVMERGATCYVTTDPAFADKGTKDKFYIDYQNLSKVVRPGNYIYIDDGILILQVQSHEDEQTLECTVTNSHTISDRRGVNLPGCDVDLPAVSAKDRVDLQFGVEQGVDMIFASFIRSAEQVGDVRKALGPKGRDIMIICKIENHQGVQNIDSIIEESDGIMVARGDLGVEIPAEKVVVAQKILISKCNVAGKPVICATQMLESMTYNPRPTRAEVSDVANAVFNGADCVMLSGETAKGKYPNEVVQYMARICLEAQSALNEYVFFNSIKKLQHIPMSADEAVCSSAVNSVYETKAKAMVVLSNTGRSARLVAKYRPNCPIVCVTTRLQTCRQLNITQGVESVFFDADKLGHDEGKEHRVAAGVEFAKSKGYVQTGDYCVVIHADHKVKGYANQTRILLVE
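ATP generated from ADP (0.1 mM) and PEP (0.5 mM) by 0.1 nM LmPK over 1 h at room temperature (pH 7.2 imidazole buffer) was detected by coupled luciferase luminescence. Values were normalized to uninhibited and no-enzyme wells.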
TbPYK inhibitor – qHTS of Trypanosoma Brucei Inhibitors; 410,000 compounds, 0.12% hits; TbPYK enzyme, Kinase-Glo Plus ATP luminescence, 45 min; Potency, µM (series often up to 76.8 µM), inactives show top-dose activity, negative = inhibition, hits mostly inhibitors; also: nearly all actives have a fitted effect of over 50% in size
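Readout: single end-point luminescence (Kinase-Glo Plus, 10 min). Reaction conditions were TbPYK/substrate plus 130 uM ADP, 45 min at RT, pH 7.2 TEA buffer. No-enzyme wells served as controls, and data were normalized before concentration-response fitting.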
RE007 growth inh – qHTS Assay for Inhibitors of the HIV-1 protein Vpr. S. pombe RE007 Vpr strain, BacTiter-Glo ATP luminescence, 24 h. Potency, µM (titrated, usually from 92.2 µM), inactives show at the highest dose activity change, negative = less growth, usual class: inhibitors. 360,000 compounds, 0.21% hits; active = well fitted falling curve with a large enough effect; inconclusive = small, poorly fitted or top-dose-only effect; inactive = no such curve, though single readings can be large or run the other way; also: nearly all actives have a fitted effect of over 50% in size
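Fission yeast strain RE007, carrying one chromosomally integrated HIV-1 vpr copy, was seeded at OD 0.01 in PMG+AL medium with 23 nL pinned compound. After 24 h at 30 °C and 99% humidity, viability was read by BacTiter-Glo luminescence.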
Sm TGR inh – qHTS Assay for the Inhibitors of Schistosoma Mansoni Peroxiredoxins | Schistosoma mansoni thioredoxin glutathione reductase (TGR), Q962Y6 | purified TGR, DTNB reduction, TNB absorbance 405 nm | Potency, µM (top dose mostly 114 µM), inactives show at the top dose activity change, negative = inhibition, most hits filed as inhibitors | 360,000 compounds, 3% hits; also: nearly all actives have a fitted effect of over 60% in size
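First, TGR (20 nM dispensed) and NADPH were mixed with compound. Second, a 15 min room-temperature incubation followed. Third, further NADPH and then DTNB were added to start the reaction. Finally, TNB absorbance was monitored kinetically.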
* marks the source's active call; other numbers are inactive results; ? = inconclusive; nt = no result given; [ ] = dose if it differs, or a comment. Unless noted, calls follow the shape of the dose curve; as a rule, active = well fitted curve in the direction sought with a large enough effect; inconclusive = small, poorly fitted or top-dose-only effect, or another doubt; inactive = no such curve, though single readings can be large; an effect the other way counts as inactive or inconclusive. % is scaled to controls: 0 for no effect and ±100 for the full control effect; potency is read from the fitted curve at half-maximal effect.

SMILES	LmPK inh	TbPYK inhibitor	RE007 growth inh	Sm TGR inh
CN(Cc1cn(C)nc1-c1ccccc1F)Cc1nccn1C	6%	0%	-10%	nt
NC(=S)NS(=O)(=O)c1ccc(N)cc1	nt	1%	nt	nt
C[C@H]1c2cccc(O)c2C(O)=C2C(=O)C3(O)C(O)=C(C(N)=O)C(=O)[C@@H](N(C)C)[C@@H]3[C@@H](O)[C@@H]21 (stereo not given in full)	nt	-12%	10%	?
CC(C)CN1C(=O)NC(NC(=O)c2cccs2)(C(F)(F)F)C1=O (stereo not given)	-5%	-16%	-3%	7%
CCn1c(O)c(/C=N/N=C2CCCCC2)c2cc(C3=NNC(=O)CC3)ccc21	-3%	-9%	-10%	40µM*
CCOc1ccc(CN2CCN(C3CCC3)CC2CCO)cc1 (stereo not given)	0%	0%	7%	13µM*
COc1ccc(C2NC3=C(CCC3)C3(C#N)C4(N=C(N)C23C#N)OCCO4)cc1 (stereo not given)	0%	10%	-16%	-34%
CC(C)c1cccc(-c2csc(C(O)c3ccc(F)c(F)c3)n2)c1 (stereo not given)	nt	-3%	40µM*	nt
Cc1c(Cl)cccc1NC(CC(=O)c1ccccc1)C(=O)O (stereo not given)	-2%	?	1%	1µM*
O=C(NCc1ccco1)/C(=C\c1ccco1)NC(=O)c1ccco1	8%	-2%	-13%	8.9µM*
ClC1=C(Cl)C(Cl)=C(Cl)C1=C/C=C/c1ccccc1	-6%	-1%	13%	50µM*
COc1ccc(CCNC(=O)c2ccc(-c3ccc([N+](=O)[O-])cc3)o2)cc1OC	-2%	-5%	-7%	40µM*
COc1ccccc1Oc1c(C)oc2cc(OC(=O)N(C)C)ccc2c1=O	-1%	-5%	13%	4%
O=C1c2ccccc2-c2onc3ccc(Oc4ccccc4)c1c23	2%	-7%	?	6.3µM*
Cc1sc2nc3c4ccccc4c(NCc4ccco4)nn3c(=O)c2c1C	-9%	-9%	0%	50µM*
COc1ccc(C)cc1NC1=C(Cl)C(=O)N(C2CCCCC2)C1=O	5%	-4%	-19%	45µM*
O=C(CC[C@H]1O[C@@H](n2cnc3c(NC(=O)c4ccccc4)ncnc32)[C@H](O)[C@@H]1O)NCCCN1CCCC1=O	nt	-7%	11%	nt
CCn1c(=O)oc2cc(NC(=O)CCl)ccc21	7%	-1%	21%	40µM*
Cc1ccc2[nH]c3c(c2c1)CCCC3C(N)=O (stereo not given)	4%	-15%	4%	-11%
O=C(NCc1ccco1)c1ccc(S(=O)(=O)c2cccc(S(=O)(=O)N3CCOCC3)c2)cc1	5%	-8%	13%	50µM*
CC1(C)CC(=O)c2sc(NC(=O)CCS(=O)(=O)c3ccccc3)nc2C1	5%	-3%	4%	-13%
CSC1=C(C#N)C(=O)NC(c2ccc(Cl)cc2)S1 (stereo not given)	-1%	2%	8%	10µM*
O=C(/C=C/c1ccccc1)c1ccccn1	14µM*	?	35µM*	?
CCNC(=O)C1(C)CCCN1C(=O)c1ccc2c(c1)OCO2 (stereo not given)	nt	-6%	3%[18.4 µM]	nt
CN1CCN(c2ncc3nc(-c4ccccc4)c(=O)n(CCC#N)c3n2)CC1	nt	1%	nt	nt
SMILES	LmPK inh	TbPYK inhibitor	RE007 growth inh	Sm TGR inh
COCCNC(=S)Nc1ccc([N+](=O)[O-])cc1C	2%	-6%	-6%	?
C=CCc1c(C)nc2c(-c3ccccc3)cnn2c1N1CCOCC1	-6%	-6%	-6%	9%
O=C(NCCc1ccccc1)c1ccc2nc(-c3ccco3)c(-c3ccco3)nc2c1	7%	?	-19%	1.3µM*
CCCC1NC(C(=O)O)Cc2c1[nH]c1ccccc21 (stereo not given)	-6%	3%	-21%	45µM*
COc1ccc(CNc2cccc3[nH]c(C(F)(F)F)nc23)cc1	4%	-17%	4%	32µM*
O=C(CSc1c2c(nc3ccc(Cl)cc13)CCCC2)N1CCCCC1	nt	-1%	nt	-3%
CC1CCC(Nc2nc3c(-c4cccc(C(F)(F)F)c4)nnn3c3ccccc23)CC1 (stereo not given)	nt	2%	nt	7%
COc1ccc(-c2n[nH]c(=S)n2-c2ccc(Br)cc2)cc1OC	18µM*	4µM*	11%	-19%
CC(C)NC(=O)N1CCC2(CC1)CCN(C(=O)c1cc(C(F)(F)F)cc(C(F)(F)F)c1)CC2	nt	0%	nt	nt
CCCCC(=O)Nc1c2c(nn1-c1ccc(C)cc1)CS(=O)(=O)C2	4%	-1%	3%	-19%
O=C(N/N=C/c1ccc(OC2CSC2)cc1)c1ccccc1	-11%	-4%	-3%	32%
CCCCn1nnc(NC(=S)NC(=O)c2ccc(OCC)c([N+](=O)[O-])c2)n1	1%	0%	9%	40µM*
CCOc1cc(/C=C2/COc3ccccc3C2=O)ccc1OCC(=O)N(C)C	1%	-3%	-8%	32µM*
COc1ccc2cc(C(=O)NCc3ccc4c(c3)CCN4C(=O)c3ccc(C)cc3)[nH]c2c1	nt	10%	nt	-6%
NC(=O)Nn1c(CCC(=O)O)ccc1-c1ccc(Cl)cc1	0%	-3%	-18%	-32%
O=C(CCCc1ccccc1)Nc1ccnn1C1CCN(Cc2ccccc2F)CC1	-1%	2%	-23%	4%
Cn1c(=O)c2[nH]c(Cc3ccsc3)nc2n(C)c1=O	nt	0%	7%	nt
CC(=O)C(=Nc1ccccc1Cl)NNc1ccc(Cl)cc1	5%	-4%	-6%	40µM*
Cc1ccccc1OCCCCn1nnc2sc3c(c2c1=O)CCC(C)C3 (stereo not given)	nt	6%	nt	-4%
C=CCn1c(CCSCc2ccc(OC)c(C)c2)n[nH]c1=S	4%	7.9µM*	9%	-4%
COc1ccccc1N1C(=O)[C@@H]2[C@H](C1=O)[C@H](C(=O)c1ccc(OC(C)=O)cc1)N1N=CC=C[C@@H]21	-1%	-14%	1%	16µM*
CCC(=O)O[C@H]1C(O[C@@H]2C(C)[C@H](O[C@H]3C[C@@](C)(OC)C(O)C(C)O3)C(C)C(=O)OC(CC)[C@@](C)(O)C(O)[C@H](C)C(=O)C(C)C[C@]2(C)O)OC(C)CC1N(C)C (stereo not given in full)	nt	-3%	nt	nt
Cc1cc(=O)n(C(C)C(=O)N2CCCc3ccccc32)c2c1c(C)nn2-c1ccccc1 (stereo not given)	nt	3%	nt	-3%
C=CC#CC1(O)CC(C)[N+](C)(C)CC1C (stereo not given)	0%	-1%	61%	13µM*
N#CC(C#N)=Cc1ccc(O)c(O)c1	nt	-3%	-1%[18.4 µM]	1.4µM*
Cc1c(Cl)cccc1NC(=O)CN1C(=O)CSc2ccc(S(=O)(=O)N3CCCC3)cc21	nt	1%	nt	-13%
COc1ccccc1N1CCN(C(=O)c2nc(SC)ncc2Cl)CC1	nt	-7%	nt	6%
CC[n+]1c(/C=C/c2ccc(N(C)C)cc2)ccc2ccccc21	?	?	13µM*	?
CCOc1ccccc1NC(=O)c1cnc(N2CCOCC2)c2ccccc12	nt	-2%	nt	2%
